Bioassay records from PubChem.
CYP2C9 inh – blocks human cytochrome P450 2C9. P11712. CYP2C9 Supersomes, luciferin-H conversion, luminescence. inhibition, % at 5 µM. 96,000 compounds, 20% hits;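 active means blocking of liver enzyme CYP2C9 beyond about 50% at 5 µM, limit read from the data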
Target sequence (P11712 whole entry, looked up): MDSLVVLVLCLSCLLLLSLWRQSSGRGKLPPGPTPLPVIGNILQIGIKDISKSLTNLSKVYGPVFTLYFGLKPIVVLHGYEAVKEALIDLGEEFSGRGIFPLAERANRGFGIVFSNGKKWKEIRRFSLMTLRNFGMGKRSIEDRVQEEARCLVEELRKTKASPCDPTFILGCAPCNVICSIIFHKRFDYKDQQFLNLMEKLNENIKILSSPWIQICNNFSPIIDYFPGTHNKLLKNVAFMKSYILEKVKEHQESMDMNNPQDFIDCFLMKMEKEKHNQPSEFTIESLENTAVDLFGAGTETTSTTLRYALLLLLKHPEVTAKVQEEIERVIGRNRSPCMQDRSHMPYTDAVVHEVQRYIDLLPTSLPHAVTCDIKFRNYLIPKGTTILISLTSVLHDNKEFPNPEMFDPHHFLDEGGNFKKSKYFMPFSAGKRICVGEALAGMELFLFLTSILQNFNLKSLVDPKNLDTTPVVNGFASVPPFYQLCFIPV
CYP2C19 activ – activators of human cytochrome P450 2C19; 96,000 tested, under 10 active; AID 1025; P33261; recombinant CYP2C19, luciferin-H EGE luminescence; stronger effect = higher value; 0 = fully inhibited enzyme, 1 = untreated enzyme; activation factor at 5 µM;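 active means activation factor of at least 2 at 5 µM in the primary screen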;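 further: 0 = wells with 2.5 mM tranylcypromine and 1 = vehicle-only wells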
sEH inhibitor – blocks human soluble epoxide hydrolase activity; P34913; recombinant human sEH enzymatic activity assay; inhibition, % at 2 µM; 91,000 compounds, 0.34% hits; AID 707; in the data active means inhibition above about 80%
CYP2C9 act – activators of human CYP2C9; P11712; recombinant CYP2C9, luciferin-H conversion, luminescence; stronger effect = higher value; factor 1 = untreated enzyme, 0 = blocked; activation factor at 5 µM; 96,000 compounds, 1.4% hits; AID 1024;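 active means activation factor of 2 or more for CYP2C9 at a 5 µM dose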;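 further: 0 = sulfaphenazole-blocked wells and 1 = vehicle-only wells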
CYP2C19 inh – inhibitors of human CYP2C19. 96,000 compounds, 21% hits. inhibition, % at 5 µM. CYP2C19 Supersomes, luciferin-H EGE luminescence, 30 min. P33261;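 active means CYP2C19 inhibition above a set limit at 5 µM in the primary screen, cut at about 50% in these data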;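 further: plate controls were negative control wells for no effect and 2.5 mM tranylcypromine positive control for full effect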
sEH act – soluble epoxide hydrolase (human) activation | P34913 | 91,000 compounds, 0.04% hits | purified human sEH enzymatic activity, activator screen | activation, % at 2 µM; in the data active means activation above about 37%
Numbers without * were called inactive; · = no result shown. In the library only some 27% were active in any assay of this set; here they are far more common.

SMILES	CYP2C9 inh	CYP2C19 activ	sEH inhibitor	CYP2C9 act	CYP2C19 inh	sEH act
CCc1nc2ccccc2c(C(=O)OCC(=O)Nc2cccc(S(=O)(=O)N3CCOCC3)c2)c1C	3	0.8	19	1	24	-17
COc1ccc(CN(C(=O)c2nsc(Cl)c2Cl)C(C(=O)NC2CCCCC2)c2ccc(OC)cc2)cc1 (centres undefined)	58*	0.5	8	0.4	51*	-5
C[C@H](NC(=O)c1ccco1)C(=O)Nc1ccc(S(=O)(=O)N2CCCC2)cc1	19	1.1	17	0.8	-8	-15
Cc1onc(-c2ccccc2Cl)c1C(=O)Nc1ccccc1	·	·	2	·	·	2
O=C(C(Cc1ccccc1)n1cccc1)N1CCN(c2ncccn2)CC1 (centres undefined)	69*	0.6	11	0.3	43	-12
O=C(CN1CCOCC1)Nc1ccccc1Cl	1	0.8	-14	1	19	13
O=C(NCC(=O)N(Cc1cccs1)C(C(=O)NC1CCCC1)c1ccco1)c1cccs1 (centres undefined)	89*	0.1	·	0.1	87*	·
CCn1cc(C(=O)NCc2cccnc2)c(=O)c2cc(F)c(N3CCN(C(=O)c4ccco4)CC3)cc21	68*	0.8	-8	0.3	16	6
CC1CC(=O)N(CC(=O)N2CCCC2)c2ccccc2S1 (centres undefined)	-24	1.1	·	1.2	-8	·
CNc1nc2sc3c(c2c(=O)n1C)CC(C)(C)SC3	56*	0.3	·	0.4	73*	·
CCOC(=O)C1=C(C)OC(N)=C(C#N)C1c1ccc(C)o1 (centres undefined)	58*	0	-7	0.4	98*	7
Cc1ccc(-n2ncc(C#N)c2/N=C/N2CCCCCC2)cc1	91*	0	·	0.1	97*	·
O=C(O)CCC(=O)NNC(=O)CCC(=O)NCc1ccccc1	11	0.9	12	0.9	13	-9
CCOC(=O)C1=C(C)NC(C)=C(C(=O)OCC)C1C(=O)OC1CCOC1=O (centres undefined)	-4	0.7	-1	1	28	-1
COc1ccc(-c2cn3c(C)c(C(=O)NCc4ccc5c(c4)OCO5)sc3n2)cc1	·	·	20	·	·	-21
O=C1OC(C(=O)Nc2nccs2)Cc2ccccc21 (centres undefined)	40	0.6	10	0.6	44	-9
Cc1ccnc(NS(=O)(=O)c2cccs2)c1	-15	1.1	-2	1.1	-8	5
Cc1c(C(=O)N2CCOCC2)sc2ncnc(N3CCc4ccccc4C3)c12	65*	0.7	-1	0.3	32	2
COc1ccc(CNC(=O)CSc2nc3c(c(=O)n(C)c(=O)n3C)n2C)cc1	·	·	5	·	·	-4
COc1ccc(C(=O)Nc2nc3ccc(S(C)(=O)=O)cc3s2)cc1	·	·	0	·	·	1
Clc1ccc(CO/N=C/c2c(-c3ccccc3)nc3n2CCS3)c(Cl)c1	65*	0.9	18	0.4	12	-16
C=CCC(NCc1ccccc1)c1ccc(C)o1 (centres undefined)	·	·	-7	·	·	7
O=C(c1cccc(C(=O)N2CCN(c3ncccn3)CC2)c1)N1CCN(c2ncccn2)CC1	13	1	-4	0.9	0	6
O=S(=O)(c1ccc(C2=CSC3=NCCN23)cc1)N1CCOCC1	11	0.4	-4	0.9	56*	3
COC(=O)c1ccc(-c2cc(C(=O)O)c3cc4c(cc3n2)OCCO4)cc1	0	0.9	7	1	15	-6
SMILES	CYP2C9 inh	CYP2C19 activ	sEH inhibitor	CYP2C9 act	CYP2C19 inh	sEH act
O=C(NCCO)c1scc2c1OCCO2	-17	1.1	17	1.2	-8	-20
CCS(=O)(=O)c1ccc2c(c1)N(S(C)(=O)=O)CC(C(=O)NC1CC1)O2 (centres undefined)	21	0.9	5	0.8	8	-4
Cc1ccc(S(=O)(=O)N2CCCC(C(=O)NCCc3ccc4c(c3)OCO4)C2)cc1 (centres undefined)	36	0.5	37	0.6	49	-37
CC(C)Oc1ccc(C(=O)N2CCCc3ccccc32)cc1	38	0	-2	0.6	97*	1
O=C(CN(Cc1ccc2c(c1)OCO2)C(=O)CNC(=O)c1ccco1)NC1CCCCC1	83*	0.4	6	0.2	61*	-5
CCC(C)OC(=O)C1=C(C)NC(=O)NC1c1ccc(F)cc1 (centres undefined)	39	0	12	0.6	95*	-12
C=CCC1(O)C(=O)Nc2ccccc21 (centres undefined)	-4	0.9	2	1	8	-1
CCN1CCN(c2ncnc3c2nnn3Cc2ccccc2)CC1	1	0.5	-12	1	49	14
O=S(=O)(NCCc1csc(-c2cccnc2)n1)c1ccc2c(c1)OCCO2	30	0.5	-8	0.7	51*	6
CCOC(=O)c1[nH]c(C)c(/C(O)=C2\C(=O)C(=O)N(CCN(C)C)C2c2ccncc2)c1C (centres undefined)	21	1	-5	0.8	-5	5
O=[N+]([O-])c1cc(S(=O)(=O)Nc2cccc(C(F)(F)F)c2)ccc1-n1nnc2ccccc21	98*	0.1	-9	0	93*	8
CCc1cccc2c(C(=O)Cn3nnc(-c4ccc(OC)c(OC)c4)n3)c[nH]c12	62*	0.3	9	0.4	71*	-11
Cc1ccc(NC(=O)CCSc2nnnn2-c2ccc3c(c2)OCO3)cc1C	49	0.3	26	0.5	74*	-26
C=CCSC1=N/C(=C\c2ccc(C)o2)C(=O)S1	50	0.2	-10	0.5	82*	11
COc1ccc(CNC(=O)COC(=O)c2c(-c3c(F)cccc3Cl)noc2C)cc1OC	56*	0	4	0.4	97*	0
Brc1ccc(-c2nc3ncccn3c2NC2CCCCC2)o1	56*	0.5	-8	0.4	48	9
CC1(C)Cc2c(C#N)c(SCC(=O)c3ccccc3)nc(N3CCOCC3)c2CS1	98*	0.2	-12	0	81*	12
O=C1OC2CC3CC1CC(O)(C3)C2 (centres undefined)	-8	1.2	-11	1.1	-16	13
CCOC(=O)Nc1ccc(=O)n(Cc2c(Cl)cccc2Cl)c1	53*	0.8	-14	0.5	23	17
Cc1sc2nc(C3CC3)nc(SCC(=O)NCc3ccco3)c2c1C	32	0.2	-8	0.7	84*	8
Cc1noc(C)c1COC(=O)c1cccc(S(=O)(=O)N2CCCCCC2)c1	96*	0.1	·	0	91*	·
CCSc1nnc([C@H](Cc2c[nH]c3ccccc23)NC(=O)OC(C)(C)C)o1	18	0.7	8	0.8	28	-9
CC(C)OC(=O)c1cc2c(ccn2C)n1CC(=O)N1CCC(Cc2ccccc2)CC1	38	0.7	0	0.6	30	1
O=C(/C=C/c1ccco1)NCC1CCCO1 (centres undefined)	5	1	5	1	3	-3
CCN(Cc1ccccc1)S(=O)(=O)c1ccc2oc(C(=O)O)c(C)c2c1	98*	1	·	0	2	·
O=c1c2c3n(c(=S)nc2[nH]n1-c1ccccc1)CCCCC3	-10	1.2	3	1.1	-18	-1
